Assay outcomes deposited in PubChem BioAssay by National Center for Advancing Translational Sciences (NCATS).
Pf growth 48h – Primary qHTS for delayed death inhibitors of the malarial parasite plastid, 48 hour incubation. P. falciparum luciferase growth in erythrocytes, 48 h. Potency, µM (doses to about 28.7 µM), actives largely listed as inhibitors. 310,000 compounds, 5.9% hits. AID 504832, 2011
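Parasite viability was followed by luminescence of a genomically integrated firefly luciferase. Cultures held 0.1% parasitemia at 2% hematocrit (final), incubated under 5% CO2 at 37 C.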
Pf growth 96h – Primary qHTS for delayed death inhibitors of the malarial parasite plastid, 96 hour incubation; P. falciparum luciferase reporter growth, 96 h; Potency, µM (series often up to 28.7 µM), actives largely listed as inhibitors; 320,000 compounds, 6.9% hits; AID 504834, 2011
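Infected RBCs, 2% Hct / 0.05% parasitemia final; luciferase-reporter P. falciparum; cpd 96 h, 37 C, 5% CO2; luciferase detection reagent; luminescence.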
CHX counter – Cycloheximide Counterscreen for Small Molecule Inhibitors of Shiga Toxin. 300,000 compounds, 12% hits. cell reporter, cycloheximide protein synthesis inhibition counterscreen. max response, %. AID 2314, 2010; in the data active means max response mostly above about 13%, no sharp cut-off; inactive means mostly below about 14%; further: read at 38.3 µM for the half of the compounds with a filed dose
Giardia FBPA inh-1 – qHTS Assay for Inhibitors of Fructose-1,6-bisphosphate Aldolase from Giardia Lamblia; purified Giardia FBPA; 290,000 compounds, 0.71% hits; A8B2U2; AID 2451, 2010; Potency, µM (titrated, usually from 59.6 µM), hits mostly inhibitors; further: nearly all actives have a fitted effect of over 55% in size
Target sequence (A8B2U2 whole entry, looked up): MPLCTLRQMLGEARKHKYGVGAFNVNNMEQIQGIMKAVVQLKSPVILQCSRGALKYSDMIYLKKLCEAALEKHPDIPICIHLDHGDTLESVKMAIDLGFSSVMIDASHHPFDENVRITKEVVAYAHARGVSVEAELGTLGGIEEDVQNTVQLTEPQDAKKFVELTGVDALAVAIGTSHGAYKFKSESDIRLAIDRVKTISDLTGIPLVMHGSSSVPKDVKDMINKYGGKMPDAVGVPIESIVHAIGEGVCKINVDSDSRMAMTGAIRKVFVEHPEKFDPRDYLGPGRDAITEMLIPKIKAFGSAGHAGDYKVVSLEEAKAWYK
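Giardia FBPA (40 nM reagent) was preincubated 10 min at RT with compound (up to 57.5 uM final), then substrate plus GAPDH/TPI/NAD/arsenate coupling system with diaphorase/resazurin was added; resorufin fluorescence (525/598 nm) was read after 20 min.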
Shiga toxin inh – A qHTS for Small Molecule Inhibitors of Shiga Toxin; Vero cells, Shiga toxin protein synthesis inhibition reporter; inhibition, % at 38.7 µM; 290,000 compounds, 9.2% hits; in the data active means inhibition mostly above about 28%, no sharp cut-off; inactive means mostly below about 43%
NS1 function inh – qHTS Assay for Inhibitors of Influenza NS1 Protein Function | Potency, µM (titrated, usually from 46.1 µM) | 270,000 compounds, 0.4% hits | AID 2326, 2010; calls by dose curve; further: actives are rising curves; nearly all actives have a fitted effect of over 50% in size
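OD600 was taken as the measure of yeast growth restored by compound in an NS1-expressing S. cerevisiae strain. Cells had been washed out of glucose medium and diluted 1:100 into galactose -URA medium, pH 6.0.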
Giardia growth – qHTS Assay for Inhibitors of Fructose-1,6-bisphosphate Aldolase from Giardia Lamblia: Giardia lamblia growth inhibition; shares compounds with Giardia FBPA inh-1; Giardia lamblia trophozoite growth inhibition; Potency, µM (highest dose often 57.5 µM), most hits filed as inhibitors; 1,500 compounds, 5% hits; AID 2785, 2010;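 further: trophozoites exposed to compound for 48 h at 37 °C; nearly all actives have a fitted effect of over 70% in size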
Mammal cell tox – qHTS Assay for Inhibitors of Fructose-1,6-bisphosphate Aldolase from Giardia Lamblia: Mammalian cellular toxicity. shares compounds with Giardia FBPA inh-1. mammalian cell viability counter-screen, qHTS. Potency, µM (series often up to 57.5 µM), actives largely listed as inhibitors. 1,500 compounds, 4% hits;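 further: Chinese hamster ovary cells used as mammalian cytotoxicity surrogate; viability measured as cellular ATP by luminescence; compound exposure lasted 48 h before reading; nearly all actives have a fitted effect of over 60% in size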
Giardia FBPA inh-2 – qHTS Assay for Inhibitors of Fructose-1,6-bisphosphate Aldolase from Giardia Lamblia: Primary screen confirmation; 1,500 compounds, 5% hits; AID 2787, 2010; shares compounds with Giardia FBPA inh-1; purified Giardia aldolase enzyme activity, qHTS; Potency, µM (top dose mostly 57.5 µM), most hits filed as inhibitors; further: nearly all actives have a fitted effect of over 45% in size
Rabbit aldolase – qHTS Assay for Inhibitors of Fructose-1,6-bisphosphate Aldolase from Giardia Lamblia: Rabbit FBPA Selectivity | shares compounds with Giardia FBPA inh-1 | Rabbit muscle FBPA enzyme inhibition, selectivity counter-screen | 1,500 compounds, 4% hits | Potency, µM (series often up to 57.5 µM), usual class: inhibitors; further: nearly all actives have a fitted effect of over 60% in size
Target sequence (P00883 whole entry, looked up): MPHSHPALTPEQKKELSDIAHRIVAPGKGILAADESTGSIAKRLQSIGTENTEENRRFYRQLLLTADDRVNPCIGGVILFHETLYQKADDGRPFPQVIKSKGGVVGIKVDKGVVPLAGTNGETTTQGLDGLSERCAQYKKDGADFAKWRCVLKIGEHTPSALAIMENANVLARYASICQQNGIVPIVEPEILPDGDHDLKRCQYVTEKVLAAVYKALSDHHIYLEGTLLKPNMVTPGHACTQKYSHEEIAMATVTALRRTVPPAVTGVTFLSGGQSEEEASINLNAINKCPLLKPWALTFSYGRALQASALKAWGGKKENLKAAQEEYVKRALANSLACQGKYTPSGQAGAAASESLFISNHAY
GAPDH coupling – qHTS Assay for Inhibitors of Fructose-1,6-bisphosphate Aldolase from Giardia Lamblia: Coupling assay counterscreen confirmation; shares compounds with Giardia FBPA inh-1; Potency, µM (highest dose often 57.5 µM), hits mostly inhibitors; 1,500 compounds, 6% hits; GAPDH coupling enzyme counterscreen, biochemical, qHTS; AID 2795, 2010; further: nearly all actives have a fitted effect of over 55% in size
Hits are given with their value; i = inactive; ? = inconclusive; nt = no result given; [ ] = remark or other dose. The list is not random: actives were taken first. Their share in the collection is about 21%. Unless noted, the call rests on the fitted dose curve; in most records, active means well fitted curve in the direction sought with a large enough effect; inconclusive means small, poorly fitted or top-dose-only effect, or another doubt; inactive means no such curve, though single readings can be large; an effect the other way counts as inactive or inconclusive.

SMILES | Pf growth 48h | Pf growth 96h | CHX counter | Giardia FBPA inh-1 | Shiga toxin inh | NS1 function inh | Giardia growth | Mammal cell tox | Giardia FBPA inh-2 | Rabbit aldolase | GAPDH coupling
CCC(=O)OCC(=O)c1c(N)n(Cc2ccccc2)c(=O)n(C)c1=O | ? | i | i | i | i | i | nt | nt | nt | nt | nt
Cc1nc2cc(-c3cccc(F)c3)nn2c(N2CCOCC2)c1C | nt | nt | nt | nt | nt | i | nt | nt | nt | nt | nt
CCN(CC(=O)NCc1ccc(F)cc1)CC(=O)Nc1ccccc1-c1ccccc1 | ? | ? | i | i | i | nt | nt | nt | nt | nt | nt
CCC(C)NCCOc1cc(C)cc(C)c1C (stereo unspecified) | i | i | i | 15.8µM | i | i | i | i | i | i | i
Cc1cc(Cl)ccc1OCC(=O)N/N=C1\CCCc2ccccc21 | i | i | i | i | i | i | nt | nt | nt | nt | nt
CCN(CC)S(=O)(=O)c1ccc(N/N=C/c2ccc(O)cc2)nc1 | i | ? | i | i | i | i | nt | nt | nt | nt | nt
Cc1cccc(OCCn2ccnc2)c1C | i | i | i | 22.4µM | i | i | i | i | i | i | i
COc1ccc(Nc2cc(C)c3ccc(O)cc3n2)cc1 | 0.37µM | ? | 46 | i | 52 | i | i | i | ? | ? | ?
Cc1cc(NC(=O)Nc2cccc(C(F)(F)F)c2)no1 | ? | i | i | i | i | i | nt | nt | nt | nt | nt
Cc1ccc(OS(=O)(=O)c2ccc(N3C(=O)CCC3=O)cc2)cc1 | i | i | i | i | i | i | nt | nt | nt | nt | nt
Cc1cccc(/C=N/NC(=O)Cn2nnnc2N)n1 | i | i | i | 18µM | i | i | i | i | i | i | i
CCn1ncc(NC(=S)Nc2ccc3c(c2)OCO3)c1C(N)=O | i | i[5.75 µM] | 14.8 | 17.7µM | 67.7 | nt | i[10.4 µM] | i | i | i | i
Cn1c(=O)c2c(nc(N3CCCC3)n2C)n(C)c1=O | i | i | i | i | i | i | nt | nt | nt | nt | nt
N#Cc1c(N)nc2c(c1-c1cccs1)CCCC2 | i | i | i | i | i | i | nt | nt | nt | nt | nt
O=C(O)CC/C(=N/Nc1ncc(C(F)(F)F)cc1Cl)C(=O)O | i | i | i | 11.2µM | i | i | 15.8µM | i | i | i | i
NC(=S)NN=C1C2CC3CC(C2)CC1C3 | ? | ? | i | 18µM | i | nt | i | i | i | i | i
CCCC[C@@H]1C[C@H]1C(NC(=O)c1ccccc1)c1ccc(Cl)cc1 (stereo partly specified) | nt | nt | nt | i | nt | nt | nt | nt | nt | nt | nt
Cc1cc(=O)c2c(O)c(O)ccc2o1 | ? | i | i | 10µM | i | i | i | i | ? | ? | ?
Cc1ncoc1C(=O)Nc1ncc([N+](=O)[O-])s1 | i | i | i | 17.7µM | i | nt | ? | i | i | i | i
Cc1cccc(C(=O)N2CCCCCC2)c1 | nt | ? | i | i | i | i | nt | nt | nt | nt | nt
CCN(CC(=O)Nc1ccccc1OC)CC(=O)Nc1ccccc1-c1ccccc1 | ? | i | i | 17.7µM | i | nt | i | i | i | i | i
CCc1ccccc1NC(=O)c1ccc2c(O)c(S(=O)(=O)c3ccc(OC)cc3)c(=O)[nH]c2c1 | i | ? | i | i | i | i | nt | nt | nt | nt | nt
Cc1[nH]c(-c2ccccn2)nc(=S)c1Cl | ? | ? | i | i | i | i | nt | nt | nt | nt | nt
O=[N+]([O-])c1ccccc1/C=C/CN1CCSCC1 | i | i | i | 16µM | i | i | ? | i | i | i | i
C=CCn1c(SCC(=O)c2ccc(O)c(O)c2)nnc1-c1ccccc1OC | ? | ? | i | 3.2µM | i | i | ? | ? | i | i | i
SMILES | Pf growth 48h | Pf growth 96h | CHX counter | Giardia FBPA inh-1 | Shiga toxin inh | NS1 function inh | Giardia growth | Mammal cell tox | Giardia FBPA inh-2 | Rabbit aldolase | GAPDH coupling
C/C(=N\Nc1ccc2nncn2n1)c1ccccn1 | ? | ? | i | 7.9µM | i | i | ? | ? | i | i | ?
CCN1CCN(CC(=O)Nc2ccc(OC(F)(F)F)cc2)CC1 | nt | i | i | 17.8µM | i | i | i | i | i | i | i
COc1cc(OC)cc(C(=O)Nc2cccc3ccccc23)c1 | i | i | i | i | i | i | nt | nt | nt | nt | nt
CCOc1ccc(NC(=O)CC2SC(N)=NC2=O)c([N+](=O)[O-])c1 (stereo unspecified) | i | i | i | i | i | nt | nt | nt | nt | nt | nt
COc1ccccc1C1C2CCCCC2(O)CCN1CC(=O)Nc1ccccc1 (stereo unspecified) | ? | ? | i | i | i | i | nt | nt | nt | nt | nt
Cc1nccn1CC1CCc2c(c3ccccc3n2C)C1=O (stereo unspecified) | i | i | i | 20µM | i | i | i[10.4 µM] | i | i | i | i
CN(c1ccccc1)S(=O)(=O)c1cccc(C(=O)OCC(=O)NCc2ccc3c(c2)OCO3)c1 | i | i | i | i | i | i | nt | nt | nt | nt | nt
NC(=O)c1ccccc1N/C=C1\CCCCC1=O | i | ? | i | i | i | i | nt | nt | nt | nt | nt
O=C(CSc1nc2ncccc2[nH]1)Nc1c(F)cc(F)cc1Br | i | i | i | 25.1µM | i | i | i | i | i | i | i
Cn1c(-c2ccc(F)cc2)cnc1NCc1ccccc1F | ? | i | 17.0 | 28.2µM | i | i | i[10.4 µM] | i | i | i | i
CC(=O)N1CCc2c(sc3c2c(=O)n(-c2ccccc2)c(=O)n3CC(=O)NCC2CCCO2)C1 (stereo unspecified) | i | ? | i | 10µM | i | i | i | i | i | i | i
CC(C)CCNC(=O)C12CN(Cc3ccccc3)CC1C(c1ccc([N+](=O)[O-])cc1)=NO2 (stereo unspecified) | ? | ? | i | i | i | i | nt | nt | nt | nt | nt
COC(=O)/C(=C/Nc1cccc2ccccc12)[N+](=O)[O-] | nt | i | 28 | ? | 53 | i | i | i | ? | ? | ?
O=c1[nH]cc(I)cc1I | i | i | i | 9.98µM | i | i | i | i | i | i | i
COc1ccc(NS(=O)(=O)c2cccc(C(=O)NNC(=O)c3ccc(Br)o3)c2)cc1 | i | i | nt | nt | nt | nt | nt | nt | nt | nt | nt
O=C(NCc1ccncc1)Nc1ccccc1F | i | ? | i | i | i | i | nt | nt | nt | nt | nt
